Bioassay records: PubChem, several laboratories
Many of the other results were omitted from the sample, so hits are more common in it than they were.
hDAT+cocaine – modulates human dopamine transporter uptake under cocaine. LLC-PK1 hDAT cells, [14C]-dopamine uptake with cocaine IC80; actives deviate in either direction. B-score at 10 µM. 110,000 compounds, 1.3% hits;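 active means Z score or B-score, a plate-position-corrected score, falls beyond the plate's 99.7% confidence bounds, in either direction; inactive means both scores lie inside the 99.7% bounds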;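 further: scored against the spread of the other compound wells on the same plate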
BAP1 inh – inhibitors of human BAP1 deubiquitinase; 72,000 compounds, 0.48% hits; calls only at 20 µM; recombinant BAP1, Ub-AMC hydrolysis fluorescence kinetic; hits give low values; AID 436;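 active means activity remaining at or below 50% of control, provided the compound also passes the data quality filters; inactive means the rest, including low values that fail the filters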;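 further: 100% = DMSO wells rate and 0% = substrate alone blank rate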
D1 mod – D1 dopamine receptor (human) allosteric modulation; 58,000 compounds, 5.9% hits; AID 641; HEK293 D1, CRE-luciferase, dopamine EC30 potentiation; actives deviate in either direction; B-score at 10 µM;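 active means luminescence count or its row- and column-corrected plate score outside the 99.7% band of the plate's sample wells, on either side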
Target sequence (P21728 whole entry, looked up): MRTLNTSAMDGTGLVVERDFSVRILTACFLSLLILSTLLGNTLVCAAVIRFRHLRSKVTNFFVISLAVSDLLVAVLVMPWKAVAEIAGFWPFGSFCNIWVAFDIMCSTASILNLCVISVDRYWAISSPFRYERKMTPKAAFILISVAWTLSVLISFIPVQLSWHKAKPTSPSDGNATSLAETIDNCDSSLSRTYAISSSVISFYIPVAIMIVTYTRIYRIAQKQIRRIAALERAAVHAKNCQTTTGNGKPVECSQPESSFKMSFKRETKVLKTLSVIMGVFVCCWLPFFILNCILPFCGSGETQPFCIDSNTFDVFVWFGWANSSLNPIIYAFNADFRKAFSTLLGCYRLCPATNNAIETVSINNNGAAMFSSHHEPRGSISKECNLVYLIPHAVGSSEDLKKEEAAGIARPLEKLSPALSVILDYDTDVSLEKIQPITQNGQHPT
BAP1 inh confirm – BAP1 (human) enzyme inhibition, confirmed | AID 753 | % of control activity, % at 20 µM | 310 compounds, 8% hits | shares compounds with BAP1 inh | purified BAP1, Ub-ethyl ester hydrolysis, HPLC; hits give low values;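 active means percent of control activity at or below 60%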
D1 PAM confirm – confirmation of human D1 dopamine receptor allosteric modulators. shares compounds with D1 mod. HEK293 D1 CRE-luciferase, dopamine EC30 potentiation; hits give high values. luminescence at 10 µM. 2,200 compounds, 88% hits. AID 642;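 active means luminescence in either of two replicates above the same-plate mean plus 3 SD of the low-dose dopamine control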
D1 ag no DA – secondary test of D1 modulators: activity without dopamine | AID 646 | shares compounds with D1 mod | 1,900 compounds, 0.8% hits | luminescence at 10 µM | HEK293 D1 CRE-luciferase, luminescence, no dopamine; hits give high values; in the data active means luminescence above about 3900
Isoprot counter – counter-screen for D1 modulators: isoproterenol response in HEK293 cells | AID 647 | 2,200 compounds, 63% hits | HEK293 D1 CRE-luciferase, isoproterenol EC30 counter-screen; hits give high values | luminescence at 10 µM | shares compounds with D1 mod;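 active means luminescence in either replicate above plate mean of wells with a partly effective reference agonist dose plus 3 SD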;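 further: isoproterenol raises cAMP through native beta-adrenoceptor Gs so signal bypasses D1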
Active calls of the source: *; i = inactive; . = no result shown; + = active, no number.

SMILES	hDAT+cocaine	BAP1 inh	D1 mod	others
COC(=O)C(O)(c1c(C)[nH]c2ccccc12)C(F)(F)F (configuration not stated)	-1.34	.	.
CCn1nc(-c2ccccc2)nc2c(=O)n(C)c(=O)nc1-2	-0.0185	i	-8.71*
O=C(c1sc2ccccc2c1Cl)N1CCC2(CC1)OCCO2	0.968	i	-0.327
Cc1ccc2c(c1)C1CN(C)CCC1N2C(=O)c1ccc(Br)o1 (configuration not stated)	0.377	i	-3.13*
O=C(Nc1cccnc1)c1c(O)c2c(n(Cc3ccccc3)c1=O)CCCC2	-0.158	+	.	BAP1 inh confirm=69.0
CCc1nc2ccccc2c(=O)n1-c1ccc(O)cc1	.	i	.
CCC(=NCCCN(CC)CC)c1c(O)n(C2CCCCC2)c(=O)[nH]c1=O	1.52	i	0.475
CCCCn1c(O)c(C(CC)=NCc2ccc3c(c2)OCO3)c(=O)[nH]c1=O	-0.811	i	7.36*	D1 PAM confirm=12520*;D1 ag no DA=1728;Isoprot counter=3448*
COc1ccccc1-n1c(C=Cc2ccccc2[N+](=O)[O-])nc2ccccc2c1=O	.	i	.
Cc1c(C(=O)N2CCC3(CC2)OCCO3)sc2ncnc(N3CCN(c4ccccn4)CC3)c12	1.08	i	-6.7*
C=CCN1C[C@@H](C)N([C@H](c2ccc(C(=O)N(CC)CC)cc2)c2cccc(OC)c2)C[C@@H]1C	.	i	.
O=C(Nc1ccc(Cl)cc1C(=O)c1ccccc1Cl)c1ccc([N+](=O)[O-])s1	.	i	.
Fc1ccc2c(c1)nnn2C1CCN(Cc2nnnn2CCc2ccccc2)CC1	1.7	i	-1.46
O=[N+]([O-])c1ccc(NCCCN2CCOCC2)c2cccnc12	.	i	.
CCCCn1c(=O)c(C(=O)NCc2ccncc2)c(O)c2ccccc21	0.794	+	1.44	BAP1 inh confirm=140.5
CC(=NCc1ccco1)c1c(O)n(Cc2ccccc2)c(=O)[nH]c1=O	-0.17	i	4.47*	D1 PAM confirm=10196*;D1 ag no DA=1640;Isoprot counter=2956*
CCN(CC)c1ccc(CN(C)CCc2ccc(OC)c(OC)c2)cc1	0.35	.	.
O/N=C/c1c[nH]c2ccccc12	0.441	i	0.0652
COc1cc(C)c(CNCCc2ccccc2OC)cc1C	.	i	.
O=C(COc1ccc(Cl)cc1)Nc1ccc(Br)cc1C(=O)c1ccccc1	.	i	.
Cn1c(O)c(C(=O)c2ccccc2F)c(=O)n(C)c1=O	-1.4	.	.
CN1CCC(N(C)c2ncnc3ccc(Br)cc23)CC1	-0.141	i	-4.29*
CC(=NCc1cccnc1)c1c(O)n(C2CCCCC2)c(=O)[nH]c1=O	0.105	.	5.96*	D1 PAM confirm=9208*;D1 ag no DA=1480;Isoprot counter=3100*
COCCCn1c(N)c(C(=O)OCCOC)c2nc3ccccc3nc21	0.926	.	0.522
O=C1CC[C@@]2(O)C3Cc4ccc(O)c5c4C2(CCN3CC2CC2)[C@H]1O5 (some centres not stated)	.	i	.
SMILES	hDAT+cocaine	BAP1 inh	D1 mod	others
CN1CCN(c2ncnc3ccc(Br)cc23)CC1	-0.055	i	-2.29
Nc1ncnc2c1ncn2[C@@H]1O[C@H](COP(=O)(O)CP(=O)(O)OP(=O)(O)O)[C@H](O)C1O (some centres not stated)	.	i	.
O=C(Nc1ccc(Cl)cc1C(=O)c1ccccc1)c1ccc(Br)cc1	.	i	.
COCCOC(=O)c1c(N)n(Cc2ccc(OC)cc2)c2nc3ccccc3nc12	0.763	.	6.33*	D1 PAM confirm=12708*;D1 ag no DA=1440;Isoprot counter=3028*
COc1cc(C(=O)OC2CC3CCC(C2)N3C)cc(OC)c1OC (configuration not stated)	.	i	.
Cn1c(O)c(C(=O)c2ccccc2)c(=O)n(C)c1=O	-0.0224	i	8.43*	D1 PAM confirm=6612;D1 ag no DA=1668;Isoprot counter=2604
Cc1ccc2c(c1)C1CN(C)CCC1N2C(=O)Nc1cccc(C(F)(F)F)c1 (configuration not stated)	1.73	.	.
O=C(Nc1ccc(Br)cc1C(=O)c1ccccc1Cl)c1ccc([N+](=O)[O-])cc1	.	i	.
COC(=O)c1cc2c(cn1)[nH]c1ccccc12	.	+	.
O=c1c(Cl)c(Cl)[nH]c(Cl)c1Cl	.	i	.
O=C(Nc1ccncc1)c1c(O)c2ccccc2n(Cc2ccccc2)c1=O	.	i	.
COC(=O)c1c(N)n(Cc2ccc(OC)cc2)c2nc3ccccc3nc12	-1.14	.	6.99*	D1 PAM confirm=8940*;D1 ag no DA=1728;Isoprot counter=3196*
COc1ccc(Cc2nccc3cc(OC)c(OC)cc23)cc1OC	0.0739	i	13.1*	D1 PAM confirm=7016*;D1 ag no DA=2184;Isoprot counter=9832*
C=CCN(CC=C)Cc1c[nH]c2ccccc12	0.134	i	-5.57*
O=c1[nH]c(=O)n(CCc2ccc(F)cc2)c(O)c1C=NCCCN1CCOCC1	0.912	i	12.2*	D1 PAM confirm=4420;D1 ag no DA=2264;Isoprot counter=2144
CCCCCCn1c(O)c(C(C)=NC)c(=O)[nH]c1=O	0.612	i	.
O=C(Nc1ccc(Br)cc1C(=O)c1ccccc1)c1ccc(S(=O)(=O)N2CCOCC2)cc1	.	i	.
CCCCn1c(O)c(C=NC2CCCCC2N)c(=O)[nH]c1=O (configuration not stated)	-8.77*	i	-0.827
Cc1[nH]c2ccc(O)cc2c1CCN	.	i	.
O=C(Nc1ccc(Br)cc1C(=O)c1ccccc1Cl)c1cccs1	.	i	.
Cc1ccc2c(c1)[C@@H]1CN(C)CC[C@@H]1N2C(=O)Nc1cccc(C(F)(F)F)c1	0.645	i	-4.78*
O=[N+]([O-])c1ccc(NC23CC4CC(CC(C4)C2)C3)c2ncccc12	.	i	.
Nc1nn[nH]n1	.	i	.
COCCOC(=O)c1c(N)n(Cc2ccco2)c2nc3ccccc3nc12	0.315	.	0.394	BAP1 inh confirm=145.4
O=P(Nc1cccc(F)c1)(Oc1ccccc1Cl)Oc1ccccc1Cl	.	i	.
SMILES	hDAT+cocaine	BAP1 inh	D1 mod	others
CC(=O)Oc1ccc(C(=O)Nc2ccc(Cl)cc2C(=O)c2ccccc2)cc1	.	i	.
CCOC(=O)c1c(N)n(Cc2ccc(OC)cc2)c2nc3ccccc3nc12	0.65	.	2.39
CC(=O)OCC1=C(C(=O)[O-])N2C(=O)[C@@H](NC(=O)CCC[C@@H](N)C(=O)[O-])[C@H]2SC1.[Zn+2]	.	i	.
Cc1ccc(C)c(N2CCNCC2)c1	.	i	.
CCC(=NCc1ccco1)c1c(O)n(C2CCCCC2)c(=O)[nH]c1=O	-0.857	i	13.8*	D1 PAM confirm=16640*;D1 ag no DA=832;Isoprot counter=4524*
CCCCn1c(O)c(C(C)=NC(Cc2c[nH]c3ccccc23)C(=O)OC)c(=O)[nH]c1=O (configuration not stated)	2.69*	i	-0.681
CCC(=NCc1cccnc1)c1c(O)n(C2CCCCC2)c(=O)[nH]c1=O	0.703	i	14.5*	D1 PAM confirm=9572*;D1 ag no DA=1408;Isoprot counter=4052*
Cc1nc2ncnn2c(C)c1CCC(=O)N1CCC2(CC1)OCCO2	-0.064	i	2.8*	D1 PAM confirm=5300;D1 ag no DA=1580;Isoprot counter=3476
